Unmarked numbers belong to inactive results. Results filed as inconclusive are left out. A call without a number means that no potency is given here. Calls of active or inactive are those of the source. The call rests on the fitted dose curve; in most records, active means well fitted curve in the direction sought with a large enough effect; inconclusive means small, poorly fitted or top-dose-only effect, or another doubt; inactive means no such curve, though single readings can be large; an effect the other way counts as inactive or inconclusive.
What was measured:
[1] = target: Glutathione peroxidase 1 (Homo sapiens) (UniProt P07203); assay: Primary qHTS Assay for Inhibitors of Recombinant Selenoprotein Glutathione Peroxidase 1 (GPX1) (AID 1845191); further: nearly all actives have a fitted effect of over 65% in size
Outline: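 GR-coupled assay: compounds preincubated 30 min at room temperature with GPX1, then reaction started with CHP; final 10 nM GPX1, 1 mM GSH, 0.5 mM CHP, 0.5 mM NADPH, 100 nM GR, 0.01% BSA, pH 7.5 Tris buffer. NADPH fluorescence (340/450 nm) read at 0 and 15 min.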

[2] = target: Phospholipid hydroperoxide glutathione peroxidase GPX4 (Homo sapiens) (UniProt P36969); assay: Primary qHTS Assay for Inhibitors of Recombinant Selenoprotein Glutathione Peroxidase 4 (GPX4) (AID 1845192); further: nearly all actives have a fitted effect of over 65% in size
Outline: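 GR-coupled assay: recombinant GPX4 preincubated 30 min with compound at room temperature; final 200 nM GPX4, 1 mM GSH, 0.5 mM cumene hydroperoxide, 0.5 mM NADPH, 100 nM GR, 0.01% BSA, pH 7.5 Tris. NADPH fluorescence (340/450 nm) read at 0 and 15 min.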

[3] = target: Luciferin 4-monooxygenase (Photinus pyralis) (UniProt P08659); assay: Primary firefly luciferase (FLuc) qHTS assay for identification of artifact compounds. (AID 1845220); further: nearly all actives have a fitted effect of over 60% in size; further: potency means the concentration at half of the fitted maximal effect
Outline: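 Titrated compounds were incubated 15 min at RT, protected from light, with luciferin and ATP at 10 uM; reaction started with 10 nM FLuc, luminescence imaged at 5 min, and concentration-response fitted by Hill equation.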

[4] = test system: Nanoluciferase (engineered Oplophorus gracilirostris luciferase); assay: Primary Nanoluciferase (NLuc) qHTS assay for identification of artifact compounds. (AID 1845222);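 further: NLuc secreted into diluted conditioned medium of S16 cells; series mostly up to about 54 µM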
Outline: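 qHTS format, against NLuc in S16 cell-conditioned medium. Nano-Glo substrate 1:100 was added after 15 min at room temperature. Luminescence was taken after a further 5 min.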

[5] = Primary redox qHTS assay for identification of artifact compounds. (AID 1845223)
Outline: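 Amplex Red (25 uM) and HRP (250 mU/mL) in HBSS, with compounds for 15 min, then 250 uM DTT for 30 min, room temperature, dark. Fluorescence 525/598 nm read; normalized to DMSO and 10 uM DA3003; Hill fit.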

Sequence of Phospholipid hydroperoxide glutathione peroxidase GPX4 (Homo sapiens) (P36969 whole entry, looked up): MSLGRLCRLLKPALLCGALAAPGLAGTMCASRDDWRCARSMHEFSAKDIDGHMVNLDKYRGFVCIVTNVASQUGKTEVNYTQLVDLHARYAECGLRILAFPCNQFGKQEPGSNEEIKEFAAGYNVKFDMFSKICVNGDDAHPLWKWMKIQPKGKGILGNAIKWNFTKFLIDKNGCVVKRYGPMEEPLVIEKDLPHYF
Sequence of Glutathione peroxidase 1 (Homo sapiens) (P07203 whole entry, looked up): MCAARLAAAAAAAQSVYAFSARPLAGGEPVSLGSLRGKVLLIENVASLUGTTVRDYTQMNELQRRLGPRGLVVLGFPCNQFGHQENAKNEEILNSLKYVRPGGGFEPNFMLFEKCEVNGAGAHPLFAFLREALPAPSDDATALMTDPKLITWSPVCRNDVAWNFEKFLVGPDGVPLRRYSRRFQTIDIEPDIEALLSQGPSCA

SMILES | Potency [1] | Potency [2] | Potency [3] | Potency [4] | Potency [5]
OC[C@@]1(O)CO[C@H](OC[C@H]2O[C@@H](OCCc3ccccc3)[C@H](O)[C@@H](O)[C@@H]2O)[C@@H]1O | inactive | inactive | inactive | inactive | inactive
CC1CC(=O)[C@]2(O)C(C(=O)OCCc3ccc(O)cc3)=CO[C@@H](O[C@@H]3O[C@H](CO)[C@@H](O)[C@H](O)[C@H]3O)[C@H]12 (stereo not given in full) | inactive | inactive | inactive | inactive | inactive
COc1cc(/C=C/C(=O)O[C@@H]2C[C@](O)(C(=O)O)C[C@@H](O)[C@H]2O)ccc1O | inactive | inactive | inactive | inactive | inactive
Oc1ccc2c(-c3c(-c4ccccn4)nn4c3CCC4)ccnc2c1 | inactive | inactive | inactive | inactive | inactive
C=C[C@@](C)(CCC=C(C)C)O[C@@H]1O[C@H](CO[C@@H]2OC[C@H](O)[C@H](O)[C@H]2O)[C@@H](O)[C@H](O)[C@H]1O | inactive | inactive | inactive | inactive | inactive
CC(C)C1NC(=O)C2CCCN2C1=O (stereo not given) | inactive | inactive | inactive | inactive | inactive
CC1CCC2(C(=O)O)CCC3(C)C(=CCC4C5(C)CCC(O)C(C)(C(=O)O)C5CCC43C)C2C1(C)O (stereo not given) | inactive | inactive | inactive | inactive | inactive
O=C(Nc1cc(-c2ccccc2)nn1-c1ccccc1F)c1ccc([N+](=O)[O-])cc1 | inactive | inactive | inactive | inactive | inactive
Cc1c(NC(=O)N2CCOCC2)ccc2c1c1ccccc1n2C(C)C | inactive | inactive | inactive | inactive | inactive
O=C(O[C@H]1[C@H](Oc2ccc(O)cc2CO)O[C@H](CO)[C@@H](O)[C@@H]1O)c1ccccc1 | inactive | inactive | inactive | inactive | inactive
CC1=C2C(=O)C=C(CO)C2[C@H]2OC(=O)[C@H](C)[C@@H]2[C@@H](OC(=O)Cc2ccc(O)cc2)C1 (stereo not given in full) | inactive | inactive | inactive | inactive | inactive
COC(=O)C1=CO[C@@H](O[C@@H]2O[C@H](CO)[C@@H](O)[C@H](O)[C@H]2O)[C@H]2[C@@H]1[C@H](O)C[C@]2(C)O | inactive | inactive | inactive | inactive | inactive
CC/C=C\[C@H](O)[C@H](O)C1=C(C)C(=O)[C@]2(O1)C(=O)N[C@@](O)(C(=O)c1ccccc1)[C@@H]2O | inactive | inactive | inactive | inactive | inactive
CC(O)CCc1ccc(O[C@@H]2O[C@H](CO)[C@@H](O)[C@H](O)[C@H]2O)cc1 (stereo not given in full) | inactive | inactive | inactive | inactive | inactive
COc1cc(O)c2c(c1)C1(OC2=O)C(C)=CC(=O)C1O (stereo not given) | inactive | inactive | inactive | inactive | inactive
CN1CCN(C2=Nc3ccccc3Nc3ccc(O)cc32)CC1 | inactive | inactive | inactive | inactive | inactive
C[C@]1(OC(=O)/C=C\c2ccc(O)cc2)C[C@@H](O)[C@]2(O)C=CO[C@@H](O[C@@H]3O[C@H](CO)[C@@H](O)[C@H](O)[C@H]3O)C12 (stereo not given in full) | inactive | inactive | inactive | inactive | inactive
COc1cc(CO)ccc1O[C@@H]1O[C@H](CO)[C@@H](O)[C@H](O)[C@H]1O | inactive | inactive | inactive | inactive | inactive
O=C(O)Cc1cn([C@@H]2O[C@H](CO)[C@@H](O)[C@H](O)[C@H]2O[C@@H]2O[C@H](CO)[C@@H](O)[C@H](O)[C@H]2O)c2ccccc12 | inactive | inactive | inactive | inactive | inactive
C[C@H]1CC(=O)C2=C(C1)C(O)C(O)[C@@]1(O)[C@H]2C(=O)c2cccc(O)c2[C@@H]1O (stereo not given in full) | inactive | inactive | inactive | inactive | inactive
O=C(O)Cc1cn([C@@H]2OC[C@@H](O[C@@H]3O[C@H](CO)[C@@H](O)[C@H](O)[C@H]3O)[C@H](O)[C@H]2O[C@@H]2O[C@H](CO)[C@@H](O)[C@H](O)[C@H]2O)c2ccccc12 | inactive | inactive | inactive | inactive | inactive
CC/C=C\CC1C(CC(=O)O)CCC1OC1OC(CO)C(O)C(O)C1O (stereo not given) | inactive | inactive | inactive | inactive | inactive
Cc1occc1C(=O)n1ccnc1 | inactive | inactive | inactive | inactive | inactive
COc1cc(CC2COC(c3ccc(OC4OC(CO)C(O)C(O)C4O)c(OC)c3)C2CO)ccc1O (stereo not given) | inactive | inactive | inactive | inactive | inactive
C=CCc1cc(OC)c(OC(C)C(O)c2ccc(O)c(OC)c2)c(OC)c1 (stereo not given) | inactive | inactive | inactive | inactive | inactive

SMILES | Potency [1] | Potency [2] | Potency [3] | Potency [4] | Potency [5]
OC[C@@]1(O)CO[C@@H](OC[C@H]2O[C@@H](Oc3ccccc3)[C@H](O)[C@@H](O)[C@@H]2O)[C@@H]1O | inactive | inactive | inactive | inactive | inactive
C=C1CC23CC1CCC2C12OC(=O)C(C)(C(O)CC1O)C2C3C(=O)O (stereo not given) | inactive | inactive | inactive | inactive | inactive
CCC(C)/C=C(C)/C=C/C1=CC2=C(Cl)C(=O)C(C)(O)C(=O)C2(O)C(OC)O1 (stereo not given) | inactive | inactive | inactive | inactive | inactive
CC1=C(CO)C2(C)CCCC(C)(C)C2C(O)C1O (stereo not given) | inactive | inactive | inactive | inactive | inactive
C/C(=C\C(=O)C(C)C1CCC2C3=C(CCC21C)C1(C)CCC(=O)C(C)(C)C1(O)CC3)C(C)(C)O (stereo not given) | inactive | inactive | inactive | inactive | inactive
C/C=C1\[C@H](O[C@@H]2O[C@H](CO)[C@@H](O)[C@H](O)[C@H]2O)OC=C(C(=O)O)[C@H]1CC(=O)OCCc1ccc(O)cc1 | inactive | inactive | inactive | inactive | inactive
Cc1ccc(Nc2nnc(-c3ccc([N+](=O)[O-])cc3)o2)cc1Cl | inactive | inactive | inactive | inactive | inactive
NC1(c2ccc(NC(=O)c3ccnc(-c4cc(C(=O)O)ccn4)c3)cc2)CC1 | inactive | inactive | inactive | inactive | inactive
C/C1=C\CC[C@]2(C)O[C@H]2C(=O)c2c(C)coc2C1 | inactive | inactive | inactive | inactive | inactive
COc1ccc(O[C@@H]2O[C@H](CO)[C@@H](O)[C@H](O)[C@H]2O)cc1OC | inactive | inactive | inactive | inactive | inactive
OC[C@@]1(O)CO[C@H](OC[C@H]2O[C@@H](OC(CCCCc3ccc(O)cc3)CCc3ccc(O)cc3)[C@H](O[C@H]3OC[C@](O)(CO)[C@H]3O)[C@@H](O)[C@@H]2O)[C@@H]1O (stereo not given in full) | inactive | inactive | inactive | inactive | inactive
C=CCc1ccc(O[C@@H]2O[C@H](CO)[C@@H](O)[C@H](O)[C@H]2O)c(O[C@@H]2O[C@H](CO)[C@@H](O)[C@H](O)[C@H]2O)c1 | inactive | inactive | inactive | inactive | inactive
Cc1ccc(C)c(NC(=O)CNS(=O)(=O)c2ccc3[nH]c(=O)oc3c2)c1 | inactive | inactive | inactive | inactive | inactive
O=C(O)c1cccc(C(=O)CCC2OC(n3cnc4c(=O)[nH]cnc43)C(O)C2O)c1 (stereo not given) | inactive | inactive | inactive | inactive | inactive
C=C1CC23CC1CCC2C12OC(=O)C(C)(C(O)C(O)C1O)C2C3C(=O)O (stereo not given) | inactive | inactive | inactive | inactive | inactive
C/C(=C\CCC(C)(C)O)CCO[C@@H]1O[C@H](CO[C@@H]2O[C@@H](C)[C@H](O)[C@@H](O)[C@H]2O)[C@@H](O)[C@H](O)[C@H]1O | inactive | inactive | inactive | inactive | inactive
O=C(CC1CC(c2ccc(F)cc2F)=NO1)N1CCOCC1 (stereo not given) | inactive | inactive | 2.13 µM (active) | inactive | inactive
O=C(O)c1ccnc(-c2cc(C(=O)NCCc3ccccc3)ccn2)c1 | inactive | inactive | inactive | inactive | inactive
COC(=O)[C@]1(Cc2ccc(O)c(CC=C(C)C)c2)OC(=O)C(O)=C1c1ccc(O)cc1 | inactive | inactive | inactive | inactive | inactive
CC(=O)c1c(C)cccc1O[C@@H]1O[C@H](CO)[C@@H](O)[C@H](O)[C@H]1O | inactive | inactive | inactive | inactive | inactive
COc1ccc(N2CCN(CCCNC(=O)Cn3c(=O)c4cccn4c4c(C)ccnc43)CC2)cc1 | inactive | inactive | inactive | inactive | inactive
C=C(C)C(O)COc1ccc(CC(=O)O)cc1 (stereo not given) | inactive | inactive | inactive | inactive | inactive
CC(C)=CCC[C@@](C)(O)[C@H]1CC[C@]2(C)[C@@H]1[C@H](O)CC1[C@@]3(C)CC[C@H](O[C@@H]4O[C@H](CO)[C@@H](O)[C@H](O)[C@H]4O[C@@H]4O[C@H](CO)[C@@H](O)[C@H](O)[C@H]4O)C(C)(C)[C@@H]3CC[C@]12C (stereo not given in full) | inactive | inactive | inactive | inactive | inactive
C[C@@H]1C[C@@H](O)[C@@]2(CO)C(CO)=CCC[C@@H]2[C@@]12C[C@@H](c1ccoc1)OC2=O | inactive | inactive | inactive | inactive | inactive
CCC(=O)N1CCc2cc(OC)c(O)cc2C1 | inactive | inactive | inactive | inactive | inactive

Source: PubChem BioAssay (NCATS)
